In PubChem BioAssay (Tox21):
Values joined by “and” are separate entries in the source; they are usually repeats but may differ in a detail not shown here. Identical values can stand only once. Unmarked numbers belong to inactive results. Records with an inconclusive call do not appear. Entries that show only a call come without a potency. Active and inactive are the calls of the source. Unless noted, calls follow the shape of the dose curve; as a rule, active = well fitted curve in the direction sought with a large enough effect in the repeat runs; inconclusive = weak or mixed curves; inactive = no such curve, though single readings can be large; an effect the other way counts as inactive or inconclusive.

How the values were obtained:
[1] = qHTS assay to identify small molecule agonists of the hypoxia (HIF-1) signaling pathway (AID 1224846; active = well fitted activation curve with a large enough effect in the signal ratio in the repeat runs, not every such curve was filed as active; the % refers to the signal ratio); conditions: HRE-bla ME-180 cells, beta-lactamase ratio, 17 h; series mostly up to 76.8 µM
Outline: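 HRE-bla ME-180 cells (beta-lactamase reporter under hypoxia response element) were plated at 2,000 cells/well in medium with 0.5% dialyzed FBS, rested 5 hrs, then given compounds in DMSO for 17 hrs at 37C, 5% CO2. Reporter induction was read with CCF4-AM FRET substrate.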

[2] = qHTS assay to identify small molecule agonists of H2AX - cell viability counter screen (AID 1224847; calls by dose curve;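 also: wild-type CHO-K1 cells; top concentration of the series differs between compounds; nearly all actives have a fitted effect of over 30% in size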); conditions: CHO-K1 viability, CellTiter-Glo luminescence, 3 h; series mostly up to 154 µM
Outline: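 Cells plated first: CHO-K1, 1000 per well in 10% FBS medium, incubated overnight at 37C. Then 15-point compound titration added (final DMSO 0.76%) for 3 hr. Finally CellTiter-Glo added and luminescence read.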

[3] = qHTS RealTime-Glo MT Cell Viability Assay in HepG2 cells - 24 hour (AID 1224867); conditions: RealTime-Glo luminescence; series mostly up to 76.8 µM; also: nearly all actives have a fitted effect of over 50% in size; also: potency is read from the fitted curve at half-maximal effect
Outline: (§1)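 Viability was tracked continuously by NanoLuc luminescence from prosubstrate reduced by living HepG2 cells, at successive time points over 40 h of compound exposure. Cells with reagent were preincubated 5 h at 37 °C before compound addition.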

[4] = qHTS RealTime-Glo MT Cell Viability Assay in HEK293 cells - 32 hour (AID 1224868); conditions: RealTime-Glo luminescence; series mostly up to 76.8 µM; also: nearly all actives have a fitted effect of over 50% in size; also: potency is read from the fitted curve at half-maximal effect
Outline: (§2)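 Viability tracked continuously by luminescence as live cells reduce a prosubstrate for NanoLuc; HEK293 cells preincubated 5 h, compound-treated at 37 C, and read at 0, 8, 16, 24, 32 and 40 h.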

[5] = A CellTox Green Cytotoxicity Assay to monitor cytotoxicity in HEK293 cells - 40 hour (AID 1224871); conditions: CellTox Green fluorescence; series mostly up to 76.8 µM; also: nearly all actives have a fitted effect of over 45% in size; also: potency is read from the fitted curve at half-maximal effect
Outline: (§3)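 HEK293 cells premixed with CellTox Green dye were seeded at 600 cells/well and left 5 h at 37 C/5% CO2 before pin transfer of 23 nL compound in DMSO. Fluorescence from dye bound to dead-cell DNA was read during 40 h treatment.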

[6] = qHTS RealTime-Glo MT Cell Viability Assay in HEK293 cells - 16 hour (AID 1224872); conditions: RealTime-Glo luminescence; series mostly up to 76.8 µM; also: nearly all actives have a fitted effect of over 50% in size; also: potency is read from the fitted curve at half-maximal effect
Outline: as §2

[7] = qHTS RealTime-Glo MT Cell Viability Assay in HepG2 cells - 8 hour (AID 1224873); conditions: RealTime-Glo luminescence; series mostly up to 76.8 µM; also: nearly all actives have a fitted effect of over 55% in size; also: potency is read from the fitted curve at half-maximal effect
Outline: (§4)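 HepG2 cells (600/well) mixed with RealTime-Glo MT reagent, settled 5 h at 37 C/5% CO2 before compound addition. Nonlytic NanoLuc luminescence from viable-cell prosubstrate reduction read repeatedly during 40 h treatment at 37 C.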

[8] = qHTS RealTime-Glo MT Cell Viability Assay in HEK293 cells - 40 hour (AID 1224874); conditions: RealTime-Glo luminescence; max response: active compounds read low; also: nearly all actives have a fitted effect of over 50% in size; also: potency is read from the fitted curve at half-maximal effect
Outline: (§5)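 HEK293 cells mixed with RealTime-Glo reagents (NanoLuc plus cell-permeant prosubstrate) at 600 cells/well, preincubated 5 h at 37 C/5% CO2, then given 23 nL compound in DMSO. Nonlytic luminescence from viable cells was read at 0, 8, 16, 24, 32 and 40 h.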

[9] = A CellTox Green Cytotoxicity Assay to monitor cytotoxicity in HEK293 cells - 24 hour (AID 1224875); conditions: CellTox Green fluorescence; series mostly up to 76.8 µM; also: nearly all actives have a fitted effect of over 45% in size
Outline: as §3

[10] = A CellTox Green Cytotoxicity Assay to monitor cytotoxicity in HepG2 cells - 16 hour (AID 1224876); conditions: CellTox Green fluorescence; series mostly up to 76.8 µM; also: nearly all actives have a fitted effect of over 45% in size
Outline: (§6)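 HepG2 cells were seeded together with the CellTox Green dye at 600 cells/well, left 5 h at 37 C/5% CO2, then given compounds in DMSO. Fluorescence from dye bound to dead-cell DNA was read repeatedly over 40 h of treatment at 37 C.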

[11] = qHTS RealTime-Glo MT Cell Viability Assay in HepG2 cells - 32 hour (AID 1224877); conditions: RealTime-Glo luminescence; series mostly up to 76.8 µM; also: nearly all actives have a fitted effect of over 55% in size; also: potency is read from the fitted curve at half-maximal effect
Outline: as §1

[12] = A CellTox Green Cytotoxicity Assay to monitor cytotoxicity in HepG2 cells - 24 hour (AID 1224878); conditions: CellTox Green fluorescence; series mostly up to 76.8 µM; also: nearly all actives have a fitted effect of over 45% in size; also: potency is read from the fitted curve at half-maximal effect
Outline: as §6

[13] = A CellTox Green Cytotoxicity Assay to monitor cytotoxicity in HepG2 cells - 40 hour (AID 1224879); conditions: CellTox Green fluorescence; series mostly up to 76.8 µM; also: nearly all actives have a fitted effect of over 40% in size; also: potency is read from the fitted curve at half-maximal effect
Outline: as §6

[14] = qHTS RealTime-Glo MT Cell Viability Assay in HEK293 cells - 0 hour (AID 1224880); conditions: RealTime-Glo luminescence; series mostly up to 76.8 µM
Outline: as §5

[15] = A CellTox Green Cytotoxicity Assay to monitor cytotoxicity in HEK293 cells - 32 hour (AID 1224881); conditions: CellTox Green fluorescence; series mostly up to 76.8 µM; also: nearly all actives have a fitted effect of over 40% in size; also: potency is read from the fitted curve at half-maximal effect
Outline: as §3

[16] = qHTS assay to identify small molecule antagonists of the estrogen related receptor (ERR) signaling pathway from Tox21 library (AID 1224848); conditions: ERR reporter cell line, luciferase antagonist mode, 18 h; series mostly up to 92.4 µM; also: nearly all actives have a fitted effect of over 50% in size; also: potency is read from the fitted curve at half-maximal effect
Outline: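 Luminescent reporter read-out (ONE-Glo) from NTP's ERR cell line after 18 h treatment at 37 C with DMSO-dissolved Tox21 compounds; cells pre-plated 6 h beforehand at 2,000 per well.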

[17] = qHTS assay to identify small molecule agonists of the estrogen related receptor (ERR) signaling pathway from Tox21 library (AID 1224849; calls by dose curve; also: nearly all actives have a fitted effect of over 15% in size); conditions: ERR reporter cell line, ONE-Glo luciferase, 18 h
Outline: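 ERR reporter cell line (NTP) seeded, rested 6 h at 37 C/5% CO2, then pinned with Tox21 compounds in DMSO. After 18 h at 37 C, ONE-Glo luciferase luminescence was read following 30 min at room temperature.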

[18] = A CellTox Green Cytotoxicity Assay to monitor cytotoxicity in HEK293 cells - 0 hour (AID 1224869); conditions: CellTox Green fluorescence; series mostly up to 76.8 µM; also: nearly all actives have a fitted effect of over 50% in size
Outline: as §3

[19] = qHTS RealTime-Glo MT Cell Viability Assay in HepG2 cells - 40 hour (AID 1224870); conditions: RealTime-Glo luminescence; series mostly up to 76.8 µM; also: nearly all actives have a fitted effect of over 50% in size; also: potency is read from the fitted curve at half-maximal effect
Outline: as §4

In the case of `[CH3][Sn]([Cl])([Cl])[Cl]`, the outcome [1] is reported as “inactive”, the Potency [2] is reported as “inactive” and the Potency [3] is reported as “inactive”. For the same compound, the Potency [4] was “inactive”, the Potency [5] was “inactive” and the Potency [6] was “inactive”. For the same compound, the Potency [7] was “inactive”, the max response [8] was 17% and 3.42% and the Potency [9] was “inactive”. The Potency [10] was “inactive”, the Potency [11] was “inactive” and the Potency [12] was “inactive”. For the same compound, the Potency [13] was “inactive”, the Potency [14] was “inactive” and the Potency [15] was “inactive”.

In the case of `CCNCC`, the outcome [1] is reported as “inactive”, the Potency [2] is reported as “inactive” and the Potency [16] is reported as “inactive”. The activity change, positive = activation ([17]; at 92.4 µM (top of the series)) was 1.09% and 1.12%, the Potency [3] was “inactive” and the Potency [4] was “inactive”. The Potency [5] was “inactive”, the Potency [6] was “inactive” and the Potency [7] was “inactive”. The max response [8] was -0.119% and -1.58%, the Potency [9] was “inactive” and the Potency [10] was “inactive”. For the same compound, the Potency [11] was “inactive”, the Potency [12] was “inactive” and the Potency [13] was “inactive”. The Potency [14] was “inactive” and the Potency [15] was “inactive”.

In the case of `C=CC(=O)OCC(CC)(COC(=O)C=C)COC(=O)C=C`, the Potency [16] is reported as 15.8 µM (active) and 19.3 µM (active), the activity change, positive = activation ([17]; at 92.4 µM (top of the series)) is reported as -82.1% and -76.4% and the Potency [3] is reported as 25.2 µM (active) and 12.3 µM (active). The Potency [4] was 3.56 µM (active) and 11 µM (active), the Potency [18] was “inactive” and the Potency [19] was 35.6 µM (active) and 12.3 µM (active). The Potency [5] was 4.48 µM (active) and 7.76 µM (active), the Potency [6] was 6.33 µM (active) and 12.3 µM (active) and the Potency [7] was 22.5 µM (active) and 9.77 µM (active). For the same compound, the Potency [8] was 3.56 µM (active) and 9.77 µM (active), the Potency [9] was “inactive” and the Potency [10] was “inactive”. The Potency [11] was 25.2 µM (active) and 12.3 µM (active), the Potency [12] was 14.2 µM (active) and the Potency [13] was 12.6 µM (active). The Potency [14] was “inactive” and the Potency [15] was 5.64 µM (active) and 11 µM (active).

In the case of `CCCCSP(=O)(SCCCC)SCCCC`, the outcome [1] is reported as “inactive”, the Potency [2] is reported as “inactive” and the Potency [3] is reported as “inactive”. For the same compound, the Potency [4] was “inactive”, the Potency [18] was “inactive” and the Potency [19] was “inactive”. The Potency [5] was “inactive”, the Potency [6] was “inactive” and the Potency [7] was “inactive”. For the same compound, the max response [8] was -17.8% and -14.6%, the Potency [9] was “inactive” and the Potency [10] was “inactive”. The Potency [11] was “inactive”, the Potency [12] was “inactive” and the Potency [13] was “inactive”. The Potency [14] was “inactive”.

For `NC(=O)CN1CCCC1=O`, the Potency [2] was “inactive”, the Potency [16] was “inactive” and the activity change, positive = activation ([17]; at 42.5 µM (top of the series)) was 2.36%. The activity change, positive = activation ([17]; at 92.4 µM (top of the series)) was 6.19%, the Potency [3] was “inactive” and the Potency [4] was “inactive”. For the same compound, the Potency [19] was “inactive”, the Potency [5] was “inactive” and the Potency [6] was “inactive”. The Potency [7] was “inactive”, the max response [8] was 3.12% and 0.0955% and the Potency [9] was “inactive”. The Potency [10] was “inactive”, the Potency [11] was “inactive” and the Potency [12] was “inactive”. The Potency [13] was “inactive”, the Potency [14] was “inactive” and the Potency [15] was “inactive”.
